Source: PubChem BioAssay AID485364 (National Center for Advancing Translational Sciences (NCATS), 2010)
The whole screen tested about 360,000 compounds, of which about 11,000 (3.1%) were called active. About 4% were inconclusive and are not listed. This is one part of a sample in which actives are shown more often than they occur. Unmarked numbers belong to inactive results. The call rests on the fitted dose curve; in most records, active means well fitted inhibition curve with a large enough effect; inconclusive means small, poorly fitted or top-dose-only effect; inactive means no such curve, though single readings can be large or run the other way.

Target: Schistosoma mansoni thioredoxin glutathione reductase (TGR) (UniProt Q962Y6)
Assay: qHTS Assay for the Inhibitors of Schistosoma Mansoni Peroxiredoxins; further: nearly all actives have a fitted effect of over 60% in size
Details: purified TGR, DTNB reduction, TNB absorbance 405 nm; series mostly up to 114 µM; activity change, negative = inhibition: at the top concentration
How it was run: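 First, TGR (20 nM dispensed) and NADPH were mixed with compound. Second, a 15 min room-temperature incubation followed. Third, further NADPH and then DTNB were added to start the reaction. Finally, TNB absorbance was monitored kinetically.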
On the % scale 0 is the no-effect control and ±100 the full control effect; potency means the concentration at half of the fitted maximal effect.

How did the “activity change, negative = inhibition” value turn out when `Cc1ccccc1CNC(=O)CCCn1nc(C)c2sc3ccccc3c2c1=O` was run?
Its value is 22%.

With `NC(=O)C1CCN(C2OC(=O)c3ccccc32)CC1` (stereo not given) as the compound, how does the “activity change, negative = inhibition” value read?
The value was -33.1%.

Which “activity change, negative = inhibition” value does the source give for `CCOc1cc(NS(=O)(=O)c2ccc(OC)cc2)c(OCC)cc1NC(C)=O` here?
The value was 0%.

Which “activity change, negative = inhibition” value does the source give for `COc1ccc(NC(=O)Nc2cccc(-c3noc(C)n3)c2)cc1` here?
Its value is -2.78%.

Which Potency does the source give for `CCS(=O)(=O)Nc1ccc(C2=NN(S(=O)(=O)c3ccc(F)cc3)C(c3ccco3)C2)cc1` (stereo not given) here?
Its Potency is 44.7 µM (active).

For `Cc1c(-c2ccccc2)n[nH]c1C(=O)N=Nc1c(O)[nH]c2ccccc12`, which “activity change, negative = inhibition” value is on record?
The value was 5.01%.

How did the Potency turn out when `Cc1cccn2c(=O)c3cc(C#N)c(=O)n(CCCN4CCOCC4)c3nc12` was run?
Its Potency is 25.1 µM (active).

How did the “activity change, negative = inhibition” value turn out when `Cc1cccn2c(=O)c(C=O)c(Nc3ccc(S(N)(=O)=O)cc3)nc12` was run?
Its value is 1.12%.

Which “activity change, negative = inhibition” value does the source give for `CCN(CC)CCNC(=O)Cn1ncc2c3ccccc3n(Cc3ccccc3C)c2c1=O` here?
Its value is 2.19%.

Which “activity change, negative = inhibition” value does the source give for `Cc1ccc(NC(=O)O/N=C/c2cccc([N+](=O)[O-])c2)cc1` here?
The value was 0.0354%.

How did the “activity change, negative = inhibition” value turn out when `COc1ccccc1CNS(=O)(=O)c1cc(Br)cc2c1N(C(C)=O)C(C)C2` (stereo not given) was run?
Its value is -2.24%.

For `O=C(NC1CCN(Cc2ccccc2)CC1)c1ccc(Cn2c(=O)c3ccccc3n(Cc3cccc(F)c3)c2=O)cc1`, which “activity change, negative = inhibition” value is on record?
Its value is -1.16%.

`O=C(c1ccco1)N1CCN(CCOc2ccccc2)CC1` was tested. Which “activity change, negative = inhibition” value did it give?
Its value is 8.74%.

For `O=[N+]([O-])c1c(NCCO)cc(Sc2nc3ccccc3s2)c2nonc12`, which Potency is on record?
The Potency was 0.1 µM (active).

`Fc1ccccc1C(c1nnnn1Cc1ccc2c(c1)OCO2)N1CCN(Cc2ccccc2)CC1` (stereo not given) was tested. Which “activity change, negative = inhibition” value did it give?
Its value is -21.9%.

For `COc1cc(OC)cc(C(=O)NCCc2csc3nc(-c4ccccc4F)nn23)c1`, which “activity change, negative = inhibition” value is on record?
Its value is 2.26%.

For `Cc1ccc(C)c(NC(=O)C2CCCN(S(=O)(=O)c3cn(C)cn3)C2)c1` (stereo not given), which “activity change, negative = inhibition” value is on record?
The value was 4.47%.

`CCCN(CCC)C(=O)C(Cc1ccccc1)NS(=O)(=O)c1ccc2c(c1)c(=O)n(C)c(=O)n2C` (stereo not given) was tested. Which “activity change, negative = inhibition” value did it give?
Its value is -10.4%.

`CN(Cc1cccs1)C(=O)Cc1c[nH]c2ccccc12` was tested. Which “activity change, negative = inhibition” value did it give?
Its value is 1.04%.

How did the Potency turn out when `CCC1(CC)Cc2ccccc2-c2nc(CCl)[nH]c(=O)c21` was run?
The Potency was 3.16 µM (active).

How did the Potency turn out when `CC(=O)Nc1ccc(S(=O)(=O)NC2(C(F)(F)F)C(=O)NC(C)=C2C#N)cc1` (stereo not given) was run?
The Potency was 39.8 µM (active).

With `C1=C(N2CCOCC2)/C(=C/c2nc3ccccc3[nH]2)CC1` as the compound, how does the Potency read?
Its Potency is 5.62 µM (active).

`CCCn1ccc2c(OCC(=O)NCc3ccc(F)cc3)cccc2c1=O` was tested. Which “activity change, negative = inhibition” value did it give?
Its value is 10.9%.

`Cn1c(COc2ccccc2C(C)(C)C)nc2ccccc21` was tested. Which “activity change, negative = inhibition” value did it give?
Its value is -12.6%.

With `CCC(=O)N1CCc2cc(S(=O)(=O)NC(C(=O)Nc3ccc(C(C)=O)cc3)C(C)C)ccc21` (stereo not given) as the compound, how does the “activity change, negative = inhibition” value read?
The value was -2.24%.

For `CCCCNC(=O)c1cc(-c2ccc(Cl)c(Cl)c2)on1`, which “activity change, negative = inhibition” value is on record?
The value was -1.93%.

`Cc1ccc(/C=C(\C#N)C(=O)Nc2cc(C)ccc2C)cc1` was tested. Which “activity change, negative = inhibition” value did it give?
Its value is 9.44%.

With `CCOC(=O)c1c(NC(=S)NC(=O)/C=C/c2cccs2)sc(C)c1C` as the compound, how does the “activity change, negative = inhibition” value read?
The value was -1.8%.

For `Cc1ccn(C(CC(=O)c2ccc(Br)cc2)C(=O)O)n1` (stereo not given), which Potency is on record?
Its Potency is 8.91 µM (active).

Which “activity change, negative = inhibition” value does the source give for `N#Cc1ccccc1Cn1cnc2nc3c(cc2c1=O)CCCC3` here?
The value was -3.23%.

`Cc1ccc(S(=O)(=O)Cn2nnnc2CN2CCN(Cc3ccc4c(c3)OCO4)CC2)cc1` was tested. Which “activity change, negative = inhibition” value did it give?
Its value is 5.87%.

With `Cc1nc2ccn(Cc3cccnc3)c(=O)c2cc1C(=O)N1CCN(c2ccccc2F)CC1` as the compound, how does the “activity change, negative = inhibition” value read?
Its value is 8.3%.

`Cc1ccccc1CSc1nc(-c2ccccc2)nc2c1Cc1c(CO)cnc(C)c1O2` was tested. Which Potency did it give?
The Potency was 39.8 µM (active).

How did the “activity change, negative = inhibition” value turn out when `O=[N+]([O-])c1cc(S(=O)(=O)N2CCCC2)ccc1NN=C1CCCC1` was run?
Its value is -14.2%.

Which “activity change, negative = inhibition” value does the source give for `CCOc1ccccc1NC(=O)Cn1c2ncccc2c(=O)n1-c1ccc(C)c(C)c1` here?
The value was 11.2%.

For `CCOc1ccc2nc(N3CCC(C(=O)Nc4cc(C)ccc4C)CC3)sc2c1`, which “activity change, negative = inhibition” value is on record?
The value was 4.2%.

Which “activity change, negative = inhibition” value does the source give for `COc1ccc(/C=C/c2noc(-c3ccccc3O)n2)cc1OC` here?
The value was 8.66%.

For `CCC(=NCCCO)c1c(O)n(-c2ccc(OC)cc2)c(=O)[nH]c1=O`, which “activity change, negative = inhibition” value is on record?
Its value is -4.2%.

`Cc1onc(C(=O)Nc2ccc3c(c2)OCO3)c1[N+](=O)[O-]` was tested. Which “activity change, negative = inhibition” value did it give?
The value was -12.1%.

For `Cc1cc(C)cc(NC(c2nnc(-c3cccc(F)c3)o2)c2ccc(F)cc2Cl)c1` (stereo not given), which “activity change, negative = inhibition” value is on record?
The value was -1.07%.

With `COc1ccc(Nc2cc(C(=O)NCCCN(C)c3ccccc3)c3ccccc3n2)c(OC)c1` as the compound, how does the “activity change, negative = inhibition” value read?
Its value is 9.2%.

With `Cc1nnc(SCC(=O)NC2CCCC2)s1` as the compound, how does the “activity change, negative = inhibition” value read?
The value was 4.15%.

How did the Potency turn out when `CCOC(=O)/C=C/C(=O)OCC(=O)NC(c1ccccc1)c1ccccc1` was run?
The Potency was 15.8 µM (active).

For `CCCCC(CC)CNC(=O)C(=O)C1C(=O)Nc2ccccc21` (stereo not given), which “activity change, negative = inhibition” value is on record?
Its value is 1.5%.

For `Cc1cccn2c(=O)c3cc(C(=O)NCCN4CCOCC4)c(=N)n(Cc4cccnc4)c3nc12`, which “activity change, negative = inhibition” value is on record?
The value was -32.4%.

For `Cc1cccc(C)c1NC(=O)CCCSc1nnc(-c2ccco2)n1-c1ccccc1`, which Potency is on record?
Its Potency is 89.1 µM (active).

With `COc1cc(OC)cc(C(=O)Nc2ccc3nc(Nc4cccc(C(F)(F)F)c4)cc(C)c3c2)c1` as the compound, how does the “activity change, negative = inhibition” value read?
Its value is 6.99%.

With `COc1ccc(Cc2nc3ccc(C(=O)NCc4ccccc4Cl)cc3o2)cc1` as the compound, how does the “activity change, negative = inhibition” value read?
The value was 5.89%.

`O=C(O)c1cnn2c(C(F)(F)F)cc(-c3ccccc3)nc12` was tested. Which “activity change, negative = inhibition” value did it give?
The value was -20.4%.

`CN(C)CCCn1c(-c2ccc(Cl)cc2)csc1=Nc1ccccc1` was tested. Which “activity change, negative = inhibition” value did it give?
Its value is 9.1%.
